# Reference: PubChem BioAssay AID1159506 (National Center for Advancing Translational Sciences (NCATS), 2015)
# The full ranking holds about 59,000 sequences; the median of the read-out is about -0.00055, and the lowest 2% start at about -2. The entries come from a sample that favours the lowest values as a whole.
# Experiment: Identification of proteins required for the processing of the EWS-FLI1 nascent transcript;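 note: robust z of luciferase light less the median z of siRNAs with the same seed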
# Settings: TC32 Ewing sarcoma NR0B1-luc vs CMV-luc (EWS-FLI1 target promoter against control promoter), 48 h; screened at 20 nM (by protocol)
# Procedure: Ewing sarcoma (ES) cells depend on the EWS-FLI1 fusion transcription factor for cell survival. Using an assay of EWS-FLI1 activity and genome-wide siRNA screening we have identified proteins required for the processing of the EWS-FLI1 nascent transcript. Parallel genome-wide siRNA-mediated RNAi screens were conducted in Ewing sarcoma TC32 cell lines expressing a luciferase (luc) reporter protein driven by either the promoter of the EWS-FLI1 target gene NR0B1 (TC32-NR0B1-luc) or the CMV promoter (TC32-CMV-luc). Luciferase activity was assessed 48 hours post siRNA-transfection.
# Twenty microl of serum-free media containing Lipofectamine RNAiMax (0.05 microl) was added to wells containing siRNA (0.8 pmol). Lipid and siRNA were allowed to complex for 45 min at ambient temperature before addition of 600 cells in RPMI-1640, 20% FBS to yield final transfection mixtures containing 20 nM siRNA in RPMI-1640, 10% FBS. Luciferase expression was measured using OneGlo (Promega, Madison, WI). The genome-wide screening campaign was conducted using Ambion's human genome library version 4.1 (Ambion, Austin TX). This library targets approximately 21000 human genes, three siRNAs per gene. Each siRNA is arrayed in an individual well of a 384-well plate. Parallel transfections were conducted in TC32-NR0B1-luc and TC32-CMV-luc cell lines and luciferase expression (OneGlo, Promega) was assayed 48 h later on a PerkinElmer Envision 2104 Multilabel plate reader (PerkinElmer, Waltham, MA). Qiagen's AllStars Negative control was incorporated on all screening plates for normalization (16 wells per plate). Qiagen, Germantown, MDsiGL4 was incorporated as a positive transfection control (16 wells per plate) on all plates. […] The raw luciferase data for the NR0B1- and CMV-luc screens were normalized and z-score-MAD transformed using standard methods (Chung et al., 2008). The miRNA-like seed sequence of every siRNA was determined and the median z-score for all siRNA sequences with the same seed sequence was calculated. This z-score was subtracted from the z-score associated with each siRNA with that seed sequence to generate a seed-adjusted z-score value (Z) that was used when the results for the three siRNAs corresponding to each gene were compared (Marine et al., 2012)
row,Sequence,seed-corrected z-score
1,UCGCUUUCCUCCAGGGUAC against GNRH2,-0.382
2,AUGUUUUCGCUGGAGUUGG against SSBP4,0.9
3,UUGAAUUCAUUGCAUGUCC against CTSZ,0.0627
4,UCUGCAACAAGAUCAACAG against POP5,0.345
5,AAAGCUAUUAUCAUGUAGG against SLC35B3,0.789
6,UUUUCCACAACCGUAGUCA against GOLGA8G,0.524
7,UUUCUCAUCACUAGAAGUC against PPIH,-0.684
8,UUACUUUUAGUUCAUACAG against SOX1,-0.0466
9,AAAGAGGAAACGGUAGGCC against JAGN1,-2.67
10,UUCGGUACACUCAUACGGC against ZNF300,0.363
11,ACGAUUACAACUUCGAUCC against DOCK7,1.63
12,UUCUCUAUCUCAUGAAUCC against RAB19,0.0141
13,UUUCGGUUCCUUGAAACCA against DBNL,-0.0899
14,UCUUUAGGAAUGUAAAGCC against SKIV2L2,0.824
15,UUCAGUAGAAGUUUCAUCU against POLR2H,-3.55
16,UAGCCUAGGAGAUACAUCG against COPB2,-3.63
17,UGUCUUCUAAAGUAAGUGG against ZNF77,-2.26
18,UUAGCAUGCAAAAUCGCCC against CWC22,-3.73
19,UAUGUACUUCUGACAAGUC against RNF125,0.00921
20,UCAUUGUUGAGGUGCGUGA against CDK5R1,1.16
21,AAUACAAUGAGGAUGUUGC against MCHR2,-0.242
22,UGUUAAACUGCUAAGGAUG against RPRD2,-0.294

row,Sequence,seed-corrected z-score
1,AUCUGUCUGAGUGCAAAUC against HIPK1,-0.0595
2,AAGUUGUCAAACAAGCCCU against CHTF18,-3
3,UGUCCAUCCGUCAUGAUGC against ANKRD60,0.777
4,AUAUCAAUUGUUAUCUUGC against ANKRD30A,0.895
5,UAACCUGCUCAAAAGAAUG against ACSL6,0.714
6,UCCGGAAGUACUGUCGAAG against PPP2R1A,-0.186
7,AUAGGUGUUGAUACGAGCC against SATB1,-0.199
8,UUUUGCACCUGGGUCCUAC against LRWD1,0.154
9,UUUCGUUCUUACGAGAUCC against PKHD1L1,1.16
10,UUCAUUAUCGAUUUUUGCC against CYB5R2,-0.288
11,UUCUUUAUCCUUAGUCCUC against NFATC2IP,-3.11
12,UCUGGUACAUUCGAUAGCG against PTGFRN,0.714
13,AUCUUUCCCAGGUUUUUCG against ZNF669,-2.19
14,UUCAAUUCCAGCAACAUAA against CLDND1,-0.35
15,ACCGUUUAAACUGAGACCC against FILIP1,1.11
16,AUUAGAACUACAGCUCUCG against LOC648999,0.638
17,UCAGAUUUCAGAUCUUUGA against ANXA11,0.136
18,UUAUUUAUUCCGUUCAUAU against UBE2V2,-3.25
19,UUAUGGAAUGUCGUUUUCC against FAM228A,0.0891
20,UAGGUUGCAUCAUAGAGGG against CFL1,-2.11
21,UUACUAGUAAUGGACCCGC against YTHDF2,1.05
22,UAGAGGACCUUCAUGUUGU against THY1,0.624

row,Sequence,seed-corrected z-score
1,UUUCUUCCCAUGAUCUUUC against RALBP1,0.057
2,UAAAUGUACCGUUUAAACC against LOC647481,0.567
3,UACUUGUUGAGUGUCUCAG against CXCR1,-1.52
4,UUCGGUCUCAGGACUAUUG against KAT6A,0.686
5,UACUUGACGAUGUUGCGCG against ADGRL1,-0.114
6,UCUUGUGCUAAAUCCCUGC against BRINP3,-0.668
7,UCAUCUACCUGUAUUACCU against CDCA8,-0.479
8,UUACUUGUACCCGCUGUUC against RLTPR,-0.488
9,UUUUGUUCGUCUCCGUUCC against AK4,0.42
10,ACCGUUAAACUUGUAAUCG against ZFYVE9,0.0151
11,UUCCAGCACAUAUCGACUC against TMEM8B,-2.4
12,UCACAAACCACGUUACACG against PABPC3,-0.495
13,UAAUCCGUAAAUUCGAUAC against RNF139,0.709
14,UUUCAAUCCUUCCUCCUUA against IFNA7,-0.487
15,UGAGUAAACAGCCUCAGUC against CMIP,-0.223
16,UUAUAAAUCCCUUUCACCG against CASP9,-0.324
17,UCCGGUCAAACUUAGUGCC against AQR,-3.37
18,UCUGGUUCCAGGUUGCUUA against SFXN3,-2.37
19,AUCUGAGUGGAAAAAGUCC against AHNAK2,0.0875
20,UUUCGGAUGAGCACGCAGC against APRT,-0.0241
21,UUCCGACUCGCUGAAGUGC against RPS6KA4,0.407
22,AACAUAGCUAAAGUUGUUG against SLC16A5,-3.24

row,Sequence,seed-corrected z-score
1,ACUCCAAUCAGUACAGUCC against NUP210L,-0.264
2,UGGGAUACCCUCCUUGUCU against UBA52,-2.1
3,UUGACCAUCAAGUAUUAGC against WDR47,-10.6
4,UAUCUGAGAGUGAUCCUUC against LRRC47,1.55
5,UACUGGUAAAAGGUGUUCC against C6orf58,0.5
6,UCCGCUUUAACCCUGCUUC against PRDM2,-0.723
7,UGCUUGACAACUGGCCACC against RPL18AP4,-0.411
8,AGCGUAGUCAGUGUAGACC against DNAH2,0.323
9,UUGGGUAAAAUGUCCACUC against SPATS1,-2.28
10,ACUUGUAACAGAUCAGCUC against TKFC,0.791
11,UACUCGAAGAUUUCCGUCC against SEC16B,-0.242
12,UACUUUACGUUCUUCGAUC against PAGE4,0.246
13,AAUGAGAUUAUGUUGGUCA against SNX29,-1.19
14,AUGGGAAUUAUGUCGGUUG against SCEL,0.236
15,AGAGGUUGUACAUUCUUCG against SESN2,-2.47
16,UCCAGUAAAAGGCUGAGCG against LGI1,-3.39
17,UUAGUCUCAGCAUCGGCUC against KIAA1210,-0.103
18,CAAUACUCCAGCAUCAGGC against OPA3,-2.35
19,UUGAAUUUAAGAGAAAGGA against NPR3,0.283
20,AAUGUUCCUAUUUAUUUCG against RNF214,-0.629
21,AUGCUAGUCAAAAGAAUCG against FBXO40,0.266
22,UUGUAGACCAUGUUGGAGC against POLE,-0.71

row,Sequence,seed-corrected z-score
1,UCCGAGUCAAUACUGUAUC against UIMC1,0.162
2,AAUAAAGACGGAUUUAUUC against HTATIP2,0.204
3,AACGUGUAGAUCUUCAUGA against UBXN6,-1.15
4,UUAAUUGCUAUGUUGUUGG against NFS1,-0.476
5,UUCGUUAAGCAAACACUCG against ADAMTS9,0.367
6,AAACCAAGUAGCUUGAUGU against LOC647275,0.229
7,UUGGUAUUAUAACAGAUCC against ELMOD1,-9
8,UUGUGAACUGAUUACACUG against CCDC66,0.423
9,AAUGGUUUCACCGGCAGCG against IFRD2,-2.09
10,UCUACUAUCGGCUUAUAGC against 11-Sep,-0.114
11,UCAACCUUUACUGAAGGCC against ARNTL,-0.133
12,UUGAUUUCCACGUUGCAUC against SLC10A2,-2.5
13,UCCCAAGUCGCUCAAGUUC against LOC389834,0.29
14,UCUGUUUUCAGGUGCAUCC against AHRR,-0.835
15,UUUGUUGAAGGUUUCACUG against ZMYND15,1.4
16,UCCUAUAGCAGAAUAUUCC against PVRL3,-0.846
17,UCUGCUCCCACAAUGAAAC against RPLP0,-2.42
18,UGAUGGUCACAAUCCUCUC against PCBP3,-2.79
19,UAGGCAAAAACAGUCCACC against B3GNT8,-0.0844
20,AGAUCUAAUAACAAUAAGC against EIF2S3,-2.28
21,UGUGGACAAGGUCUAGGGC against LOC401317,-2.18
22,UCCUUCACAAACAUGUCCC against SDK1,0.154

row,Sequence,seed-corrected z-score
1,UCCGGGUUCAGCAUGUCCA against ESPN,-0.679
2,UCUCUGCUCAAUGUUUUCU against LBH,-2.25
3,AAAGGGAUGCUCCAAGCGC against NME3,0.482
4,UUUCAUUCGGUGAAAGUCC against MTFR1L,-0.547
5,UUUGAGUCCACCACGAAGC against MYH3,-0.0465
6,UCAUUGAUCUAAAACGACC against PPFIA1,0.863
7,UACAAUAAAAGAAGCAUCU against PIGY,0.157
8,UCGAUGGUAAGGUAAGAGC against DNMT3B,-2.25
9,UUCUUUUCCAGGUACGUGA against CCDC105,-0.394
10,UGUCAGUAUAGCACAGAUC against EFTUD2,-2.05
11,UUUUCGAGGACAUUGACUG against FMN1,0.159
12,AAUAGAACAAGGACAGGAC against SAYSD1,-1.61
13,UUAUGUAUCAUACAAAAGU against YPEL4,1.55
14,UAUAAAUCAACGGAUUCAG against OR5I1,0.416
15,UAGGAUACAUUGCUGAUGC against CASC1,-0.353
16,UUCUGCUUCCGGUAAAUGC against SH3TC1,-0.467
17,UCGUGGUUCUCAAUUUUGC against PKLR,-0.494
18,AUCGGUAUAGUUGAUGCAC against SCN10A,0.0881
19,UCUGGUGAACGACUCUUGC against MGMT,0.137
20,UUCGGUUGAACCUUGUCUG against ORC2,-0.39
21,AACAUAAGAGAGACAAUGC against SYVN1,0.102
22,UAAGACUCAAAGUUCCCAG against LOC642502,-0.393
